From PubChem BioAssay (NCATS)
Results filed as inconclusive are left out. Activity calls are given as the source filed them. The call rests on the fitted dose curve; in most records, active means well fitted cell-killing curve with a large enough effect; inconclusive means small, poorly fitted or top-dose-only effect; inactive means no such curve, though single readings can be large or run the other way. Non-standard residues stand in square brackets, D forms with d. Residues, ends and D or L forms follow the SMILES beside them. *: point of attachment. Nva = CCC[C@H](N)C(=O)O; Cbz = O=C(OCc1ccccc1)*

Assay: qHTS of pediatric cancer cell lines to identify multiple opportunities for drug repurposing: Confirmatory screen for Rh41 cells (AID 1347123);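 further: 48 h compound exposure; nearly all actives have a fitted effect of over 60% in size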
Conditions: Rh41 rhabdomyosarcoma cells, viability/cytotoxicity qHTS; series mostly up to 45.9 µM
Description: Drug repurposing or repositioning has been offered as a strategy for drug development in oncology programs. This approach has special potential for childhood cancers and other rare or orphan diseases, where the expected return on new drug development has been a disincentive to pharmaceuticals.
In this project we exploit the poly-pharmacology of drugs to discover new indications via phenotypic screening of a panel of 19 well-characterized cell lines derived from solid tumors seen in children and adolescents. The goal is to identify approved drugs with previously unrecognized anticancer properties that has the potential to reveal new mechanisms and biological processes involved in carcinogenesis or drug resistance. We employed a titration-based paradigm (quantitative high-throughput screening or qHTS), where all compounds were tested at multiple concentrations for their effect on cell viability. Concentration-response curves (CRCs) were derived directly from the primary screen, and both potency and efficacy values were used to identify compounds with robust bioactivity profiles. We screened the NIH Chemical Genomics Center (NCGC) Pharmaceutical Collection (NPC) and Mechanism Interrogation Plate (MIPE) small molecule collections of approved and investigational compounds against these cell lines; and measured metabolically active cells after 48 hours of compound treatment as a proxy for cell viability.
Assay Submitter: Nathalia J. Martinez, National Center for Advancing Translational Sciences, National Institutes of Health, Rockville, MD, USA; email: natalia.martinez@nih.gov
[1] Shen, M et al. Quantitative high-throughput phenotypic screening of pediatric cancer cell lines identifies multiple opportunities for drug repurposing. Oncotarget 2017 Dec 19;9(4):4758-4772. PMID 29435139.
The cells were obtained from University of North Carolina (UNC), Pediatric Preclinical Testing Program (PPT), and Coriell Institute (CI).
qHTS cell viability assay:
Cells were assayed in growth media at a density of 500-1,000 cells/well. Five microliters of cells were dispensed into 1,536-well, white, solid-bottom, TC-treated plates (Greiner Bio One) using a multidrop dispenser and incubated at 37 degrees C, 5% CO2, under a humidified atmosphere for 5 hours. Twenty-three nanoliters of compounds and controls (neutral control DMSO or positive control bortezomib at final concentration of 2.3 µM) were subsequently transferred by Kalypsys pintool. For primary screens, the MIPE collection was tested at 11-point dilutions (final concentrations range from 0.78 nM to 46 µM) and the NPC collection at 8-point dilutions (final concentrations range from 0.59 nM to 46 µM). Compounds tested in follow-up screens were assayed at 11-point dilutions. Cells were incubated for 48 hours, followed by addition of 3 µL of CellTiter-Glo (Promega). After a 15 min incubation at room temperature, samples were analyzed for luminescence intensity using a ViewLux High-throughput CCD imager equipped with clear filters.
Potency means the concentration at half of the fitted maximal effect.

| Structure (SMILES) | Potency |
| --- | --- |
| Cc1nc(NC(=O)N2CCC[C@@H]2C(N)=O)sc1-c1ccnc(C(C)(C)C(F)(F)F)c1 | 2610 nM (active) |
| COC[C@H](NC(=O)c1cnc(C)s1)C(=O)N[C@@H](COC)C(=O)N[C@@H](Cc1ccccc1)C(=O)[C@@]1(C)CO1 | 46.5 nM (active) |
| Cn1cc(-c2cnn3c(N)c(Br)c([C@H]4CCCNC4)nc23)cn1 | 23300 nM (active) |
| CC(C)NC[C@@H](C(=O)N1CCN(c2ncnc3c2[C@H](C)C[C@H]3O)CC1)c1ccc(Cl)cc1 | 737 nM (active) |
| Cn1cc(CNCC2CCN(c3ncc(C(=O)NO)cn3)CC2)c2ccccc21 | 32.9 nM (active) |
| CC(C)N1[N]C(=C2C=c3cc(O)ccc3=N2)c2c(N)ncnc21 | 522 nM (active) |
| O=C(C=CC=Cc1ccc2c(c1)OCO2)N1CCCCC1 | inactive |
| C[C@H](NCc1ccc2c(c1)nc(NC(=O)c1ccc(-c3cn[nH]c3)s1)n2CCc1ccccc1)C(C)(C)C | 928 nM (active) |
| C=C1C(=CC=C2CCC[C@]3(C)[C@@H]([C@H](C)CCCC(C)(C)O)CC[C@@H]23)C[C@@H](O)C[C@@H]1O | inactive |
| CC(C)C[C@@H](C=O)NC(=O)[C@H](CC(C)C)NC(=O)[C@H](CC(C)C)NC(=O)OCc1ccccc1 (Cbz-Leu-Leu-Leu-aldehyde) | 1170 nM (active) |
| C[C@@H](Oc1ccc2[nH]nc(C=Cc3cnn(CCO)c3)c2c1)c1c(Cl)cncc1Cl | 104 nM (active) |
| Nc1nc2c(c(=O)[nH]1)N(C=O)[C@H](CNc1ccc(C(=O)N[C@@H](CCC(=O)O)C(=O)O)cc1)CN2 | inactive |
| O=C(O)c1ccc(Nc2ncc3c(n2)-c2ccc(Cl)cc2C(c2c(F)cccc2F)=NC3)cc1 | 2330 nM (active) |
| COc1cccc2c1C(=O)c1c(O)c3c(c(O)c1C2=O)C[C@@](O)(C(=O)CO)C[C@@H]3O[C@H]1C[C@H](N)[C@@H](O)[C@H](C)O1 | 293 nM (active) |
| CC(C)(O)Cn1c(NC(=O)c2ccc(-c3cn[nH]c3)s2)nc2cc(CN3CCOCC3)ccc21 | 585 nM (active) |
| O=C1NC(=O)C(=Cc2ccc3nccc(-c4ccncc4)c3c2)S1 | 2610 nM (active) |
| CC(C)C[C@H](NC(=O)CNC(=O)c1cc(Cl)ccc1Cl)B1OC(=O)CC(CC(=O)O)(C(=O)O)O1 (stereo not given in full) | 233 nM (active) |
| CCC[C@@H](C=O)NC(=O)[C@H](CC(C)C)NC(=O)[C@H](CC(C)C)NC(=O)OCc1ccccc1 (Cbz-Leu-Leu-[Nva]-aldehyde) | 1040 nM (active) |
| Cc1cc(Nc2ncc3c(n2)N(C)C(=O)N(c2cc(NC(=O)c4cccc(C(F)(F)F)c4)ccc2C)C3)n(C)n1 | 208 nM (active) |
| CC(C(C)N1CC(=O)NC(=O)C1)N1CC(=O)NC(=O)C1 (stereo not given) | inactive |

| Structure (SMILES) | Potency |
| --- | --- |
| Oc1ccc(-c2ccc(-c3cc(Nc4cccc(CNC5CC5)c4)n[nH]3)cc2)c(O)c1 | 3690 nM (active) |
| CCc1cnn2c(NCc3ccc[n+]([O-])c3)cc(N3CCCC[C@@H]3CCO)nc12 | inactive |
| CC[C@@]1([C@@H]2O[C@@H]([C@H]3O[C@@](O)(CO)[C@H](C)C[C@H]3C)C[C@H]2C)CC[C@H]([C@]2(C)CC[C@]3(C[C@H](O)[C@@H](C)[C@@H]([C@@H](C)[C@@H](OC)[C@H](C)C(=O)O)O3)O2)O1 | 910 nM (active) |
| CCC(C(=O)O)C1CCC(C)C(C(C)C(O)C(C)C(=O)C(CC)C2OC3(C=CC(O)[C@@]4(CC[C@](C)(C5CC[C@@](O)(CC)C(C)O5)O4)O3)C(C)CC2C)O1 (stereo not given in full) | 1470 nM (active) |
| CNC(=O)c1cccc(-c2ccc3c(N4CCOC[C@H]4C)nc(N4CCOC[C@H]4C)nc3n2)c1 | 585 nM (active) |
| CCOc1cc2ncc(C#N)c(Nc3ccc(OCc4ccccn4)c(Cl)c3)c2cc1NC(=O)C=CCN(C)C | 2930 nM (active) |
| Oc1cc(-c2nc(-c3ccccc3)[nH]c2-c2ccncc2)ccc1Cl | 16500 nM (active) |
| CC(=O)O[C@@]12CO[C@H]1C[C@H](O)[C@@]1(C)C(=O)[C@H](O)C3=C(C)[C@@H](OC(=O)C(O)[C@@H](NC(=O)OC(C)(C)C)c4ccccc4)C[C@@](O)([C@@H](OC(=O)c4ccccc4)[C@@H]21)C3(C)C (stereo not given in full) | 10.4 nM (active) |
| N#Cc1c(C2CCNCC2)cc(-c2c(O)cccc2OCC2CC2)nc1N | 3290 nM (active) |
| CCN(CC)Cc1ccc2cc(COC(=O)Nc3ccc(C(=O)NO)cc3)ccc2c1 | inactive |
| CN[C@H]1[C@@H](O)[C@@H]2O[C@@H]3O[C@H](C)CC(=O)[C@]3(O)O[C@@H]2[C@@H](NC)[C@H]1O | inactive |
| C=CCNC1=C2C[C@@H](C)C[C@H](OC)[C@@H](O)[C@@H](C)C=C(C)[C@H](OC(N)=O)[C@@H](OC)C=CC=C(C)C(=O)NC(=CC1=O)C2=O | 737 nM (active) |
| COc1cccc2c1C(=O)c1c(O)c3c(c(O)c1C2=O)C[C@@](O)(C(=O)CO)C[C@H]3O[C@H]1C[C@H](N)[C@H](O)[C@H](C)O1 | 928 nM (active) |
| COc1cc(C=CC(=O)CC(=O)C=Cc2ccc(O)c(OC)c2)ccc1O | 17000 nM (active) |
| COc1cccc2c1C(=O)c1c(O)c3c(c(O)c1C2=O)C[C@@](O)(C(C)=O)C[C@H]3O[C@H]1C[C@H](N)[C@H](O)[C@H](C)O1 | 585 nM (active) |
| CN(C)c1ccc(C(=O)NCCCCCCC(=O)NO)cc1 | 1170 nM (active) |
| O=S(=O)(O)CCSSCCS(=O)(=O)O | inactive |
| C=CC(=O)Nc1cccc(Nc2nc(NC3CCC(N(C)C)CC3)nc3c2ncn3C(C)C)c1 (stereo not given) | 414 nM (active) |
| O=C1c2c(O)cccc2[C@@H]([C@@H]2O[C@H](CO)[C@@H](O)[C@H](O)[C@H]2O)c2cc(CO)cc(O)c21 | inactive |
| C[N+](C)([O-])CCNc1ccc(NCC[N+](C)(C)[O-])c2c1C(=O)c1c(O)ccc(O)c1C2=O | 18500 nM (active) |
